Screening results from PubChem.
FEN1 inh-1: qHTS Assay for the Inhibitors of Human Flap endonuclease 1 (FEN1); Recombinant FEN1 flap cleavage, fluorescence, 15 min; Potency, µM (doses to about 114 µM), inactives show at the top dose activity change, negative = inhibition, hits mostly inhibitors; AID 588795, 2011; 0.35% of 390,000 active; P39748; further: on the % scale 0 is the no-effect control and ±100 the full control effect; nearly all actives have a fitted effect of over 65% in size
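Nuclease activity of 10 nM FEN1 was measured after 15 min of room-temperature exposure to titrated compounds, by adding 50 nM flap substrate and reading plates at 0 and 15 min.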
Pol kappa inh-1: qHTS for Inhibitors of Polymerase Kappa; Potency, µM (doses to about 107 µM), for the others: at the highest dose activity, negative = inhibition, hits mostly inhibitors; AID 588579, 2011; 0.53% of 400,000 active; purified Pol kappa, fluorescent DNA synthesis assay, 10 min; further: on the % scale 0 is the no-effect control and ±100 the full control effect
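Inhibition of 10 nM Pol kappa is measured by a fluorescent read-out at 0 and 10 min following addition of 50 nM substrate (final), with a 15-min room-temperature compound preincubation.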
POLB inh: qHTS Assay for Inhibitors of DNA Polymerase Beta. 1.3% of 340,000 active. P06746. Pol beta primer extension/strand displacement, fluorescence kinetic. Potency, µM (doses to about 114 µM), inactives show top-dose activity change, negative = inhibition, most hits filed as inhibitors; further: on the % scale 0 is the no-effect control and ±100 the full control effect
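Values derive from four-parameter Hill fits of normalized kinetic data: reads at 0 and 10 min following addition of 50 nM substrate to 10 nM Pol beta preincubated 15 min with compound.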
POLI inh: qHTS for Inhibitors of Polymerase Iota; Potency, µM (titrated, usually from 115 µM), for inactives: at the top dose activity, negative = inhibition, hits mostly inhibitors; 1% of 390,000 active; Pol iota fluorescent replication assay, 10 min; AID 588590, 2011
Target sequence (Q9UNA4 whole entry, looked up): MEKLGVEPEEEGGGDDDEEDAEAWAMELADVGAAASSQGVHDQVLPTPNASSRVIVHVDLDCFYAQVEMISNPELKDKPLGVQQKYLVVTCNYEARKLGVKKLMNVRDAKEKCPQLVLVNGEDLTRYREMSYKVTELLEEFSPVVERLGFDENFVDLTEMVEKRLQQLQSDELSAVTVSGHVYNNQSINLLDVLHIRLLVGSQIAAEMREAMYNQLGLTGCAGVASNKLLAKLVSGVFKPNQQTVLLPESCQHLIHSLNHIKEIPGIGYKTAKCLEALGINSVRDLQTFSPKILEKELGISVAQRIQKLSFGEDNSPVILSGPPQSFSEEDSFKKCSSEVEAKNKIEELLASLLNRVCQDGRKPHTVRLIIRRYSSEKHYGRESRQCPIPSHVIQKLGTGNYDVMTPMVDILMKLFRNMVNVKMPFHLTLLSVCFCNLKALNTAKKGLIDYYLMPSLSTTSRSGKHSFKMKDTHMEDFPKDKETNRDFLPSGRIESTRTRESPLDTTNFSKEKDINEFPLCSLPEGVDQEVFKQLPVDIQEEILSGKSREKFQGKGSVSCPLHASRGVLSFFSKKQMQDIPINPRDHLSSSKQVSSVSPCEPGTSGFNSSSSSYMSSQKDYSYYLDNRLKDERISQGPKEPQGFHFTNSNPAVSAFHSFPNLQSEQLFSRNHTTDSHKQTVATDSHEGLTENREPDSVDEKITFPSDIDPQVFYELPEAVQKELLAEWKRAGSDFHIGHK
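Fluorescent replication assay read twice, at 0 min and 10 min after adding 50 nM (final) substrate. Enzyme (10 nM) and compounds were first incubated 15 min at room temperature; enzyme-free buffer wells were negative controls.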
TDP1 block: qHTS Assay for Inhibitors of Tyrosyl-DNA Phosphodiesterase (TDP1). recombinant TDP1, AlphaScreen DNA substrate cleavage. AID 485290, 2010. 0.28% of 350,000 active. Potency, µM (highest dose often 130 µM), without a hit: at the top dose activity change, negative = inhibition, usual class: inhibitors. Tyrosyl-DNA phosphodiesterase 1 (Homo sapiens), Q9NUW8; further: on the % scale 0 is the no-effect control and ±100 the full control effect; nearly all actives have a fitted effect of over 40% in size
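Recombinant E. coli-expressed Tdp1 (1 nM) preincubated with compound 15 min at RT, then 5'-biotin/3'-phosphotyrosine-FITC DNA substrate (15 nM) added for 5 min. AlphaScreen beads (10 ug/ml) added, 10 min RT; tyrosine-FITC cleavage read as signal loss.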
Pol eta inh-1: qHTS for Inhibitors of Polymerase Eta | AID 588591, 2011 | DNA polymerase eta (Homo sapiens), Q9Y253 | recombinant Pol eta, fluorescent DNA replication assay | 1.2% of 390,000 active | Potency, µM (top dose mostly 114 µM), for inactives: at the top dose activity change, negative = inhibition, actives largely listed as inhibitors; further: on the % scale 0 is the no-effect control and ±100 the full control effect
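Pol eta (10 nM) was preincubated with compounds for 15 min at room temperature, after which fluorescent replication substrate (50 nM final) was added to start the reaction. Fluorescence was read kinetically at 0 and 10 min.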
TbPGK inh: qHTS for inhibitors of Phosphogylcerate Kinase: Hit Validation Screen. shares compounds with Pol kappa inh-1. TbPGK coupled GAPDH assay, Kinase-Glo luminescence. Potency, µM (series often up to 57.5 µM), without a hit: top-dose activity change, negative = inhibition, hits mostly inhibitors. 79% of 500 active; further: on the % scale 0 is the no-effect control and ±100 the full control effect; nearly all actives have a fitted effect of over 65% in size
POLI cherry-pick: qHTS for Inhibitors of Polymerase Iota: Confirmatory Assay for Cherry-picked Compounds; shares compounds with Pol kappa inh-1; Pol iota primer extension, TAMRA/BHQ fluorescence; Potency, µM, hits mostly inhibitors; AID 720496, 2013; 77% of 1,500 active
Pol kappa inh-2: qHTS for Inhibitors of Polymerase Kappa: Confirmatory Assay for Cherry-picked Compounds. shares compounds with Pol eta inh-1. purified Pol-kappa, fluorescent strand-displacement substrate. Potency, µM, usual class: inhibitors. 76% of 920 active. AID 720501, 2013
Pol eta inh-2: qHTS for Inhibitors of Polymerase Eta: Confirmatory Assay for Cherry-picked Compounds; shares compounds with Pol eta inh-1; Pol eta primer extension, TAMRA/BHQ fluorescence, 10 min; Potency, µM, most hits filed as inhibitors; 64% of 2,600 active
FEN1 inh-2: qHTS Assay for the Inhibitors of FEN1: Confirmatory Assay for Cherry-picked Compounds; FEN1 flap cleavage, TAMRA/BHQ2 fluorogenic DNA substrate; shares compounds with FEN1 inh-1; 79% of 880 active; Potency, µM, hits mostly inhibitors; further: nearly all actives have a fitted effect of over 60% in size
Starred values were filed as active, the others as inactive; ? = inconclusive; nt = no result given; ! = not confirmed by another sample; [ ] = another dose, or the depositor's remark. Compounds with a hit are over-represented: about 2.4% of the library has one in this group of screens. The call rests on the fitted dose curve; in most records, active means well fitted curve in the direction sought with a large enough effect; inconclusive means small, poorly fitted or top-dose-only effect, or another doubt; inactive means no such curve, though single readings can be large; an effect the other way counts as inactive or inconclusive. Potency means the concentration at half of the fitted maximal effect.

SMILES | FEN1 inh-1 | Pol kappa inh-1 | POLB inh | POLI inh | TDP1 block | Pol eta inh-1 | POLI cherry-pick | Pol eta inh-2 | FEN1 inh-2 | others
CCN(C(=O)c1cn(-c2ccc(OC)cc2)c(=O)c2ccccc12)c1cccc(Cl)c1 | -3% | -18% | -1% | 12% | 0% | -18% | nt | nt | nt
COc1cc2c(C#N)c(N3CCCC3)nc(N)c2c(N)n1 | ? | ? | ? | 8.9µM*! | nt | 22µM* | 38* | 24* | nt
O=C(NCc1ccc2c(c1)OCO2)c1cc2ncc(Br)cn2n1 | 7% | -43% | 14µM* | 22µM* | nt | 10µM* | ? | ? | nt
CC(OC(=O)/C(C#N)=C/c1ccc(N(C)C)cc1)C(=O)N(C)Cc1ccccc1 (stereo not given) | ? | ? | 1% | 89µM* | 2% | 50µM* | 27* | 24* | 76*
Cc1ccc(C)c(NC(=O)c2ccc3c(O)c(S(=O)(=O)c4ccc(Cl)cc4)c(=O)[nH]c3c2)c1 | -16% | -6% | 32% | -13% | 0% | 3% | nt | nt | nt
COc1cccc2c1C(=O)c1c(O)c3c(c(O)c1C2=O)CC(O)(C(C)=O)CC3OC1CC(O)C(O)C(C)O1 (stereo not given) | 28µM* | ? | nt | 45µM* | nt | 25µM* | 24* | 34* | 85* | Pol kappa inh-2=75*
CCC(C)(C)c1ccc(CC(C)CN2C[C@@H](C)O[C@@H](C)C2)cc1 (stereo not given in full) | nt | 4%[19.4 µM] | nt | nt | nt | nt | nt | nt | nt
COc1ccc(C(CC(=O)NCc2ccccc2)N2Cc3ccccc3C2=O)cc1 (stereo not given) | 3% | 5% | 4% | 20% | 6% | -14% | nt | nt | nt
CCN(CC)c1ccc(C=C2SC(=S)NC2=O)cc1 | -29% | ? | nt | ? | nt | ? | nt | nt | ?
O=C(O)c1cc(O)c2c(c1)C(=O)c1cc(O)cc(O)c1C2=O | ? | 22µM* | 7.9µM* | ? | nt | 8.9µM* | 21* | 6* | ?
O=C(N/N=C/c1ccncc1)c1cccc(S(=O)(=O)Nc2ccc(Cl)cc2)c1 | ? | 28µM* | ? | 28µM* | nt | 50µM* | 47* | 67* | 67*
COc1ccccc1-c1nc2c(c(SCC(=O)Nc3ccc(C)c(C)c3)n1)Cc1c(CO)cnc(C)c1O2 | -8% | -11% | 0% | -2% | 10% | ? | ? | ? | nt
O=C1NC(=O)/C(=C/c2ccc(-c3cccc([N+](=O)[O-])c3)o2)S1 | ? | -2% | 1% | ? | nt | 22µM* | nt | ? | ? | TbPGK inh=18µM*
O=C1c2ccc3c4c(ccc(c24)C(=O)N1NC(=O)C(F)(F)F)CC3 | 56µM* | 18µM* | -1% | 22µM* | nt | 79µM* | 42* | 17* | 60*
CCOC(=O)c1c(C)oc2nc(C)nc(NCCCN3CCN(c4ccccc4)CC3)c12 | 0% | 7% | 0% | -18% | 0% | -12% | nt | nt | nt
Cc1ccc(C(=O)/C=C/c2cc(Br)cc(Br)c2O)o1 | ? | -12% | ? | ? | nt | 50µM* | nt | ? | 85*
CCn1cc(C(=O)O)c(=O)c2cc(F)c(N/N=C/c3ccccc3)cc21 | ? | -26% | ? | ? | 3% | 2.5µM* | 84* | 2.7* | 38*
Cc1ccc(NC(=S)N2CCN(CCN3C(=O)c4cccc5cccc(c45)C3=O)CC2)cc1 | -2% | -16% | 25% | 12% | 3% | ? | nt | nt | nt | TbPGK inh=4%
COc1cc(O)c(C(C)=O)c(CC(=O)O)c1 | 22µM* | 13µM* | 16µM* | 13µM* | nt | 3.2µM* | 17* | 8.5* | 60* | TbPGK inh=8.2µM*
CC1=C(C(=O)Nc2cccnc2)C(c2ccc(C)cc2)n2nc(SCc3ccccc3F)nc2N1 (stereo not given) | 19% | -3% | 18% | -14% | 3% | 10% | nt | nt | nt
Cc1ccccc1-c1nc(CN2CCC(C(=O)NCc3ccc(F)cc3)CC2)c(C)o1 | -10% | -3% | 1% | 13% | 2% | -13% | nt | nt | nt
CC(C)Cn1c(N)c(C(=O)COC(=O)c2ccc(O)cc2)c(=O)n(C)c1=O | 7% | 4% | 1% | 16% | -1% | -23% | nt | nt | nt
Cn1c(SCC(=O)Nc2cccc(C(=O)O)c2)nnc1-c1cc2cc(Br)ccc2o1 | -13% | -17% | ? | ? | -5% | ? | ? | ? | nt
COc1ccccc1NS(=O)(=O)c1cc(NC(=O)c2ccc3c(c2)OCCO3)ccc1C | 9% | 0% | 28% | ? | 6% | -25% | nt | nt | nt | TbPGK inh=2%
O=C1NN(c2ccc(Cl)cc2)C(=O)/C1=C\c1ccc(-c2cccc(C(=O)O)c2)o1 | 50µM* | 20µM* | 10µM* | 8.9µM* | nt | 4.5µM* | 21* | 17* | 67*
Cc1ccc2c(c1)NC(=O)c1cc([N+](=O)[O-])ccc1O2 | 4% | -10% | 0% | 24% | 3% | -11% | nt | nt | nt
COc1cc(N/C(N)=N/c2nc(C)cc(C)n2)cc(OC)c1 | ? | -1% | 78% | -10% | nt | 0% | nt | nt | 54*
Cc1ccccc1C1=C/C(=C(\SS/C(C(=O)c2ccc(OCC(=O)O)c(Cl)c2Cl)=C2\C=C(c3ccccc3C)SS2)C(=O)c2ccc(OCC(=O)O)c(Cl)c2Cl)SS1 | 56µM* | 79µM* | nt | ? | nt | 14µM* | 38* | 24* | ? | Pol kappa inh-2=17*
